# Screening data as filed in PubChem.
# BAZ2B block – blocks human BAZ2B; Q9UIF8; AlphaScreen BAZ2B-H3K14Ac peptide displacement; Potency, µM (doses to about 114 µM), most hits filed as inhibitors; actives 4.4% (n = 360,000); also: nearly all actives have a fitted effect of over 60% in size
#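 In this displacement format the biotinylated H3(5-23) peptide acetylated at Lys14 serves as ligand at 50 nM, with BAZ2B at 50 nM in PBS pH 7.4 containing 0.01% Tween-20. Donor and acceptor beads are 10 ug/mL final.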
# HP1b binding inh – HP1-beta chromodomain-methylated histone interaction inhibition. P83916. AlphaScreen HP1-beta / biotin-H3K9me3 peptide binding. Potency, µM (titrated, usually from 114 µM), usual class: inhibitors. actives 0.56% (n = 390,000). AID 540317; also: nearly all actives have a fitted effect of over 70% in size
#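 HP1-beta protein (50 nM final) preincubated 30 min at room temperature with biotinylated H3(1-18)K9me3 peptide (50 nM) in PBS pH 7.4, 0.01% Tween-20, then compound added for 30 min. AlphaScreen streptavidin donor/nickel chelate acceptor beads (10 ug/mL final), 30 min dark, luminescence read.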
# JMJD2A Tudor inh – inhibitors of human JMJD2A Tudor domain; O75164; AlphaScreen JMJD2A-Tudor / H3K4me3 peptide binding; Potency, µM (highest dose often 114 µM), hits mostly inhibitors; actives 4.4% (n = 390,000); also: nearly all actives have a fitted effect of over 50% in size
# Target sequence (O75164 whole entry, looked up, the tested form may be a part): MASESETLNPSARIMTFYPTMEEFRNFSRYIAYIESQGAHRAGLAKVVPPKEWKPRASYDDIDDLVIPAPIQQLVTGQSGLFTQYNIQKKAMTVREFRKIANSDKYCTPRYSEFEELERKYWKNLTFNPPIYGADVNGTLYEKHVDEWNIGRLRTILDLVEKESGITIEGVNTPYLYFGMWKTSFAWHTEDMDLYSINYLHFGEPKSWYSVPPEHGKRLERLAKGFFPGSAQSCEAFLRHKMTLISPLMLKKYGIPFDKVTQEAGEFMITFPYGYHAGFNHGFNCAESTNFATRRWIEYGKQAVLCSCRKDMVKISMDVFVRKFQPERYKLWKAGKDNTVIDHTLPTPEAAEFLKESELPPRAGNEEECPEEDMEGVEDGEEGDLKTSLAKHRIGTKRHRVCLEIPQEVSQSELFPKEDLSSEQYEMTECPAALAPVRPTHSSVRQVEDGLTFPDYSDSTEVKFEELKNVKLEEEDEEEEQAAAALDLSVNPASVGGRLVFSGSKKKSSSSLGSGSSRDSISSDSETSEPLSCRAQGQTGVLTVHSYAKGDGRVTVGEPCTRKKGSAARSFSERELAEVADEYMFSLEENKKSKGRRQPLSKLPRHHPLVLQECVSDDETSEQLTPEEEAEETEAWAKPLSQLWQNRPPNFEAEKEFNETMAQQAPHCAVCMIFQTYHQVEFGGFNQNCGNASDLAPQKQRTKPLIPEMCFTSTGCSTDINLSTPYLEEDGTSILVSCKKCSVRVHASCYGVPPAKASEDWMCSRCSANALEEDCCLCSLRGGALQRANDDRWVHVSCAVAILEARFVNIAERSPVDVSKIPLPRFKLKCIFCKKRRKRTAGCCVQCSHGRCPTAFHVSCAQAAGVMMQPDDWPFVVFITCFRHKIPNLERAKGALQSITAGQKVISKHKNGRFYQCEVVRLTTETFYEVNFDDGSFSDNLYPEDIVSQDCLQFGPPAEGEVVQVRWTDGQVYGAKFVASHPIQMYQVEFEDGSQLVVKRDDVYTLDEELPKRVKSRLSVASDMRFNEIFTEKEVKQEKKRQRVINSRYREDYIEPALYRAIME
# Six1-Eya2 inh – Six1/Eya2 interaction inhibition | AID 651725 | Q15475+O00167 | AlphaScreen GST-Six1/His-Eya2 binding, biochemical; stronger effect = lower value | activity change, % (concentration not given with the values) | actives 0.56% (n = 360,000); in the data active = activity change below about -65%; inconclusive = mostly about -30% to -63%
#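 AlphaScreen with GST-Six1 and His-Eya2 (5X mix: 250 nM and 500 nM), glutathione donor and nickel acceptor beads; buffer 50 mM Tris pH 8.0, 300 mM NaCl, 1 mM TCEP; 1 h at 37 C in the dark.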
# CtBP-E1A inh – CtBP/E1A binding inhibition; AlphaScreen GST-E1A/His-CtBP binding, 1536-well; stronger effect = lower value; activity change, % (concentration not given with the values); actives 0.49% (n = 340,000); AID 651724; in the data active = activity change below about -65%; inconclusive = mostly about -30% to -63%
#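 Homogeneous bead-based format: GST-tagged E1A captured on glutathione donor beads, His-tagged CtBP on nickel acceptor beads; compounds precede bead addition by 2 h at 37 °C.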
# TDP1 inh – TDP1 (human) enzyme inhibition | recombinant TDP1, AlphaScreen DNA substrate cleavage | Potency, µM (titrated, usually from 130 µM), actives largely listed as inhibitors | actives 0.28% (n = 350,000) | AID 485290; also: nearly all actives have a fitted effect of over 40% in size
#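 Enzyme-compound mixtures sat 15 min at room temperature, followed by a 5 min reaction with 15 nM final substrate and 10 min with AlphaScreen beads. Recombinant human Tdp1 was used at 1 nM final.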
# Numbers stand for hits; . = inactive; ? = inconclusive; / = not tested or not shown; [ ] = dose if it differs, or a comment. Sampled rows, rich in hits. Any-hit rate of the full collection: about 5.3%. Unless noted, calls follow the shape of the dose curve; as a rule, active = well fitted inhibition curve with a large enough effect; inconclusive = small, poorly fitted or top-dose-only effect; inactive = no such curve, though single readings can be large or run the other way.
SMILES,BAZ2B block,HP1b binding inh,JMJD2A Tudor inh,Six1-Eya2 inh,CtBP-E1A inh,TDP1 inh
O=C(NCCCn1ccnc1)C(=O)NCC1OCCN1S(=O)(=O)c1ccc(F)cc1 (stereo unspecified),6.3µM,.,56µM,-77,-73,.
S=C(NC1CC1)NC1CCCc2ccccc21 (stereo unspecified),56.2µM,.,?,?,/,.
COc1ccc(OC)c(C2(O)CSC(=Nc3cccnc3)N2Cc2ccco2)c1 (stereo unspecified),63µM,.,.,.,.,.
C=CCOC(=O)/C=C/NC(=O)/C=C/C=C/CCCCCCCC(C)O (stereo unspecified),/,/,/,/,/,.[21 µM]
c1cc2c3c(cccc3c1)C(N1CCOCC1)=N2,.,.,.,.,.,/
CC(C)c1nnc(NC(=O)CCS(=O)(=O)c2nc(-c3cccs3)cc(C(F)(F)F)n2)s1,89µM,.,.,.,.,.
COc1ccc(NCc2nnc(SCc3ccc(Cl)cc3)n2-c2ccccc2)cc1,22.4µM,?,44.7µM,?,.,.
CC(C)=C[C@@H]1C[C@H](C)[C@H]2CC[C@H](C)c3c(O)c(O)c(C)c1c32,56.2µM,?,39.8µM,.,.,.
NC1=NC(=O)/C(=C/c2ccccc2OCC(=O)Nc2ccc(F)cc2)S1,/,.,.,.,.,/
OCCN(Cc1ccccc1)CC1CC2C=CC1C2 (stereo unspecified),?,.,3.16µM,.,.,.
CC1CCN(C2=C(NS(=O)(=O)c3ccccc3)C(=O)c3ccccc3C2=O)CC1,6.3µM,14µM,14µM,-72,-85,/
COc1ccc2nc(Nc3nc(C)c(C(C)=O)s3)sc2c1,.,.,.,.,.,.
CCSc1nc2c([nH]1)c(=O)n(C)c(=S)n2C,/,?,5.01µM,.,.,/
Cc1c(CC(=O)NCCCC(=O)O)c(=O)oc2cc3occ(-c4ccccc4)c3cc12,.,.,.,?,.,/
COc1ccc2c(c1OC)C(=O)OC2CC(=O)c1ccc(O)c(O)c1 (stereo unspecified),?,.,5.01µM,.,.,.
O=C(O)C(=O)/C(=C\c1ccsc1)c1ccc2ccccc2n1,.,.,89.1µM,.,.,/
COc1ccc(CCN(C)c2ccc(C(N)=O)cc2[N+](=O)[O-])cc1OC,.,.,.,.,.,.
COc1ccc(CN=Cc2[nH]c3ccc(Br)c(Cl)c3c2O)cc1,45µM,?,?,.,.,.
Cc1ccc2c(CC(=O)Nc3cccc(Cl)c3C)coc2c1,.,.,.,/,/,.
CC(O)CN(C)C (stereo unspecified),/,/,/,/,/,.
Cc1ccnc2nc(C(=O)Nc3nnc(-c4ccc(Cl)cc4)o3)nn12,?,.,17.8µM,.,.,/
Cc1cc(C2=NNC(=NCCc3ccccc3)SC2)c(C)n1CC1CCCO1 (stereo unspecified),.,?,50µM,.,.,.
Cc1cccc(C)c1NC(=O)Cn1nc(C)c2sc3ccccc3c2c1=O,?,.,.,/,/,.
CO[C@@]1(NC(=O)C2SC(=C(C(N)=O)C(=O)O)S2)C(=O)N2C(C(=O)O)=C(CSc3nnnn3C)CS[C@@H]21 (stereo partly specified),50µM,.,25µM,.,.,/
CCCCNC(=S)N1CCN(CC)CC1,50µM,?,45µM,.,.,/
SMILES,BAZ2B block,HP1b binding inh,JMJD2A Tudor inh,Six1-Eya2 inh,CtBP-E1A inh,TDP1 inh
COc1ccc2[nH]c(O)c(N=NC(=O)Cc3cccs3)c2c1,35µM,.,28µM,.,.,.
CNC(=O)N(O)C1N(C)C(=O)N(CC(=O)OC)C1(C)C (stereo unspecified),.,.,15.8µM,.,.,.
COc1cc2[nH]c(=S)nc(NCc3ccc(Cl)cc3)c2cc1OC,.,.,.,?,?,/
CC(C)c1ccc(OCC(=O)Nc2ccc(S(=O)(=O)Nc3ncccn3)cc2)cc1,.,.,.,/,/,.[12.3 µM]
N[C@@H](C(=O)N[C@@H]1C(=O)N2C(C(=O)O)=C(Cl)CS[C@H]12)c1ccccc1,32µM,.,25µM,.,.,.
CCN(CC)c1ccc(S(=O)(=O)N2CCOCC2)cc1NC(=O)CNCc1cccc(Cl)c1,/,?,50µM,.,.,/
CCC1CN(C(=O)N2CCC(C(=O)Nc3cc(C)ccc3C)CC2)c2ccccc2O1 (stereo unspecified),79µM,.,?,/,/,.
CCC(CC)C(=O)Nc1ccc2nc(SCC(=O)N3CCOCC3)sc2c1,.,.,.,/,/,.
CCN(Cc1ccccc1)C(=O)c1cc2ccc3cccnc3c2[nH]1,.,.,.,/,/,.
CCOc1cc(C(=O)NCc2ccc3c(c2)CCN3C(=O)c2ccc(F)cc2)cc(OCC)c1OCC,.,.,.,/,/,.
CCSc1n[nH]c(=S)s1,?,?,20µM,.,.,.
OCCCc1n[nH]c(=S)n1-c1ccccc1,.,.,.,.,.,.
Cc1ccc(C)c(NC(=O)c2cnc3sc(N4CCOCC4)nn3c2=O)c1,.,.,.,/,/,.
Cc1cccc(NC(=O)c2cc(NC(=O)c3ccccc3)ccc2N2CCCCC2)c1,.,.,.,.,.,.
CCCc1oc(C(=O)O)cc1CN,?,.,.,.,.,.
COc1ccc(N2CCN(C(=O)CN(c3ccccc3)S(=O)(=O)c3ccc(OC)cc3)CC2)cc1,?,?,56µM,.,.,.
COc1ccc(C)c2sc(N(Cc3cccnc3)C(=O)c3cccs3)nc12,.,.,.,/,/,.
Cc1ccc(CNS(=O)(=O)c2cc(C(=O)Nc3cccc(C(F)(F)F)c3)ccc2F)cc1,.,.,.,/,/,.
S=c1[nH]nc(NCCCN2CCOCC2)s1,32µM,?,3.5µM,.,.,.
Cc1ccc(CN2C(=O)N/C(=C\c3ccc(-c4ccc(C(=O)O)cc4C)o3)C2=O)cc1,40µM,.,?,.,.,8.9µM
COc1cc(NC(=S)NCCc2c[nH]c3ccccc23)c(OC)cc1Cl,?,?,?,?,.,.
O=[N+]([O-])c1ccc(OCCN2CCNCC2)cc1,50µM,?,25µM,.,/,?
CCOc1ccc(-c2cnc(NCc3ccc(OC)cc3OC)n2C)cc1,?,?,28.2µM,/,/,.
O=C(NCCc1ccccc1)c1cc(Sc2ccc(F)cc2F)nc2ccccc12,.,.,.,/,/,.
O=C(CCS(=O)(=O)c1ccc(F)cc1)Nc1ccc(N2CCN(Cc3ccccc3)CC2)cc1,.,.,.,.,.,.
O=C(O)Cn1c(=O)c2c3c(sc2n(Cc2ccccc2)c1=O)CCCC3,89.1µM,.,.,.,/,/
CSc1ccc(CN2CCC2(C)C(=O)NC2CCN(Cc3ccccc3)CC2)cc1 (stereo unspecified),/,/,/,.,.,/
Cn1c(=O)c2c([nH]c(=O)n2Cc2ccc(Cl)cc2Cl)n(C)c1=O,.,.,.,/,/,/
Cc1ccc2nc(C)cc(C(=O)OCC(=O)c3ccc(Cl)c([N+](=O)[O-])c3)c2c1,?,.,?,.,.,.
